Assay in all cases: NCI-60 one-dose screen, 48 h (100 = growth as untreated, 0 = no growth, -100 = all killed)
In one experiment the test system is SR leukemia. The conditions noted are these: 10 µM unless noted.
The test system of another experiment is RPMI-8226 leukemia. Conditions: 10 µM.
For a further experiment, the system named is OVCAR-8 ovarian. Conditions: 10 µM unless noted.
A further experiment concerns OVCAR-5 ovarian. Conditions: 10 µM unless noted.
The subject of another experiment is OVCAR-4 ovarian. The conditions noted are these: 10 µM unless noted.
The test system of the next experiment is IGROV1 ovarian. The conditions noted are these: 10 µM unless noted.
Another experiment has as its system OVCAR-3 ovarian. Conditions: 10 µM unless noted.
A further experiment has as its system HS 578T breast. The conditions noted are these: 10 µM unless noted.
The next experiment concerns NCI/ADR-RES ovarian. Conditions: 10 µM unless noted.
A further experiment deals with SK-OV-3 ovarian. Conditions: 10 µM.

Data on 15 molecules can be found in PubChem BioAssay (NCI).

SMILES strings stand for the structures. About 83,000 compounds went through this panel and 20% of them were active in at least one assay; those are over-represented in the sample as a whole.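 Results are percent growth after 48 hours of single-concentration exposure. 100 means growth as in untreated cells, lower positive values show inhibition; negative values down to -100 show cell death.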 Values without a mark were called inactive. Activity calls are given as the source filed them. Rule for the calls: active = growth percent below 10; inactive = the rest.

As to `COc1ccc(NS(=O)(=O)c2ccc(-c3cnc(C4CC4)o3)cc2)cc1`, the growth in the experiment on SR leukemia was 40.8%; with RPMI-8226 leukemia, 74.9%; in the experiment with OVCAR-8 ovarian, 81.5%; in the experiment with OVCAR-5 ovarian it was 78.6%; in the experiment on OVCAR-4 ovarian it was 60.8%; in the experiment with IGROV1 ovarian, 62.8%. Further, the growth was 27.4% in the experiment with OVCAR-3 ovarian, 42.4% in the experiment on HS 578T breast and 30.3% in the experiment on NCI/ADR-RES ovarian.

`COc1ccc(OC)c(/C=C2\Oc3cc(O)ccc3C2=O)c1`: the growth with SR leukemia is 75.7%; in the experiment with RPMI-8226 leukemia, 92.2%; with OVCAR-8 ovarian, 85.6%; in the experiment on OVCAR-5 ovarian, 101%; with OVCAR-4 ovarian, 86.7%; in the experiment with IGROV1 ovarian it was 89.3%. Also, the growth in the experiment with OVCAR-3 ovarian was 95.8%; in the experiment on HS 578T breast, 80.8%; in the experiment with NCI/ADR-RES ovarian it was 92.9%.

With `CCOC(=O)c1cn2c3c(cc(F)cc3c1=O)C(CC)c1ccccc1C2` (stereo not given), the growth in the experiment on SR leukemia is 66.2%; with RPMI-8226 leukemia, 64.2%; in the experiment on OVCAR-8 ovarian, 95.9%; in the experiment with OVCAR-5 ovarian it was 104%; in the experiment with SK-OV-3 ovarian, 104%; with IGROV1 ovarian, 93.1%. Moreover, the values for the growth in the experiment with OVCAR-3 ovarian and in the experiment on NCI/ADR-RES ovarian were 92.9% and 91.2%, respectively.

As to `Cc1cc(C)c(S(=O)O)c(C)c1`, the growth in the experiment with SR leukemia was 102%; in the experiment with RPMI-8226 leukemia, 102%; in the experiment with OVCAR-8 ovarian it was 115%; in the experiment with OVCAR-5 ovarian, 114%; in the experiment on OVCAR-4 ovarian it was 111%; with IGROV1 ovarian, 129%. For the same molecule, the growth is 120% in the experiment on OVCAR-3 ovarian, 104% in the experiment on HS 578T breast and 97% in the experiment on NCI/ADR-RES ovarian.

In the case of `O=C(NC1CC1)c1cc2n(n1)CC(c1ccccc1)N2` (stereo not given), the growth in the experiment on SR leukemia is 104%; with RPMI-8226 leukemia, 112%; in the experiment with OVCAR-8 ovarian, 105%; in the experiment on OVCAR-5 ovarian, 95.9%; with OVCAR-4 ovarian, 104%; in the experiment on IGROV1 ovarian, 100%. Moreover, the growth was 112% in the experiment with OVCAR-3 ovarian, 83.8% in the experiment with HS 578T breast and 104% with NCI/ADR-RES ovarian.

On to `COc1cc(/C=N/NC(=O)c2cnn3c2NC(c2ccccc2)C3)cc(OC)c1OC` (stereo not given), for which the growth is 47.6% with SR leukemia; 96.7% in the experiment on RPMI-8226 leukemia; 90.7% in the experiment on OVCAR-8 ovarian; 87.2% in the experiment with OVCAR-5 ovarian; 82.5% with OVCAR-4 ovarian; 54.7% in the experiment with IGROV1 ovarian. Further, the figures for the growth with OVCAR-3 ovarian, in the experiment on HS 578T breast and in the experiment on NCI/ADR-RES ovarian were 10.4%, 65.2% and 82.9%, respectively.

As to `Clc1cccc(Cl)c1Nc1ccc2nnc(-c3ccncc3)n2n1`, the growth is 62.4% in the experiment with SR leukemia; 93.3% with RPMI-8226 leukemia; 97.6% in the experiment on OVCAR-8 ovarian; 102% in the experiment with OVCAR-5 ovarian; 109% with SK-OV-3 ovarian; 93.8% with IGROV1 ovarian. In addition, the growth in the experiment with OVCAR-3 ovarian was 110%; with HS 578T breast it was 103%; in the experiment on NCI/ADR-RES ovarian, 101%.

As for `CCN(CC)c1ccc2c(c1)OS(=O)(=O)N=C2`, the growth with SR leukemia is 93.3%; in the experiment on RPMI-8226 leukemia, 104%; in the experiment with OVCAR-8 ovarian, 107%; in the experiment with OVCAR-5 ovarian it was 99.9%; in the experiment on OVCAR-4 ovarian, 97.9%; in the experiment with IGROV1 ovarian it was 97.5%. Besides, the growth in the experiment on OVCAR-3 ovarian was 114%; in the experiment on HS 578T breast, 110%; with NCI/ADR-RES ovarian, 95.6%.

Consider `Cc1nc2ccc(Cl)cc2n1C`, for which the growth with SR leukemia is 96.7%; in the experiment on RPMI-8226 leukemia, 97.4%; with OVCAR-8 ovarian, 101%; in the experiment with OVCAR-5 ovarian, 103%; in the experiment with OVCAR-4 ovarian it was 114%; with IGROV1 ovarian, 106%. Moreover, the growth in the experiment on HS 578T breast was 99.6%; with NCI/ADR-RES ovarian, 112%.

Regarding `CCCCC/C=C\C/C=C/CCCCCCCCNC(=O)Nc1ccc([N+](=O)[O-])cc1`, the growth in the experiment with SR leukemia is 34.9%; in the experiment with RPMI-8226 leukemia, 12.8%; in the experiment with OVCAR-8 ovarian, 52.9%; with OVCAR-5 ovarian, 113%; in the experiment with OVCAR-4 ovarian, 93%; in the experiment with IGROV1 ovarian, 46.3%. Moreover, the figures for the growth with OVCAR-3 ovarian, with HS 578T breast and in the experiment with NCI/ADR-RES ovarian were 21.3%, 88.2% and 21.5%, respectively.

As to `CCCCC1COc2cccc3c(SCC(=O)N(C)c4cccc5ccccc45)cc[n+]1c23` (stereo not given), the growth in the experiment with SR leukemia is 96.1%; with RPMI-8226 leukemia, 89.5%; in the experiment with OVCAR-8 ovarian, 102%; in the experiment on OVCAR-5 ovarian, 112%; in the experiment with OVCAR-4 ovarian, 99%; with IGROV1 ovarian it was 111%. Besides, the growth is 107% in the experiment on OVCAR-3 ovarian, 108% in the experiment with HS 578T breast and 104% in the experiment on NCI/ADR-RES ovarian.

For `O=C(c1ccc2ncc(-c3nc(NC4CC4)ncc3F)n2c1)N1CCOCC1`, the growth in the experiment on SR leukemia is 3.87% (active); in the experiment with RPMI-8226 leukemia, 25.7%; with OVCAR-8 ovarian it was 18.5%; in the experiment on OVCAR-5 ovarian, 9.93% (active); with OVCAR-4 ovarian, 63.2%; with IGROV1 ovarian, 8.94% (active). Further, the growth was -22.2% (active) in the experiment on OVCAR-3 ovarian, 4.89% (active) in the experiment with HS 578T breast and 48.2% with NCI/ADR-RES ovarian.

Consider `CCCCCCCC/C=C\CCCCCCCCOc1cccc(CC(=O)NCC[N+]2(C)CCCCC2)c1`, for which the growth with SR leukemia is 34.7%; with RPMI-8226 leukemia it was 67.1%; with OVCAR-8 ovarian, 74.3%; in the experiment on OVCAR-5 ovarian it was 39.6%; in the experiment with OVCAR-4 ovarian it was 66.3%; with IGROV1 ovarian, -37% (active). Also, the growth with OVCAR-3 ovarian is 89.9%; with HS 578T breast it was 73.9%; in the experiment on NCI/ADR-RES ovarian it was 102%.

Consider `CCOC(=O)c1[nH]c2cc(Cl)ccc2c1[C@@H](C(=O)NC(C)(C)C)N(CC)C(=O)CCCCC#Cc1cccc2c1CN(C1CCC(=O)NC1=O)C2=O` (stereo not given in full), for which the growth with SR leukemia was 12.7%; in the experiment on RPMI-8226 leukemia, 7.28% (active); with OVCAR-8 ovarian, 10.9%; in the experiment on OVCAR-5 ovarian, 39.6%; in the experiment with OVCAR-4 ovarian, 13.2%; in the experiment with IGROV1 ovarian it was 8.84% (active). Also, the growth in the experiment with HS 578T breast was -12.6% (active).

As to `Cc1cc(NS(=O)(=O)c2ccc(NC(=O)COc3ccc(-c4cc5ccccc5[nH]4)cc3)cc2)no1`, the growth in the experiment with SR leukemia is -5.32% (active); with RPMI-8226 leukemia, 24.9%; in the experiment with OVCAR-8 ovarian, 32.3%; in the experiment on OVCAR-5 ovarian, 52.3%; in the experiment on SK-OV-3 ovarian, 13.7%; in the experiment on IGROV1 ovarian, 35.3%. In addition, the growth is -0.541% (active) with OVCAR-3 ovarian and 16.6% in the experiment with HS 578T breast.
